# Publication PMC8384837, “Expanding the binding specificity for RNA recognition by a PUF domain”
# Assays:
# Experiment in all cases: yeast three-hybrid, YBZ-1, SC-Leu-His + 0.5 mM 3-AT, 4 days
# Details in all cases: tags: N-Gal4 AD-HA kept; label: inside an RPR1-promoter hybrid RNA with tandem MS2 sites; ssRNA
# [1] = target: PUM1 PUF domain R1-KCS (Homo sapiens, UniProt Q14671 828-1176, S863K;R864C;Q867S)
# Method in brief: (§1)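 Sequencing with Illumina followed PCR amplification of the repeat regions from transformants grown four days on SC-Leu (input) or SC-Leu-His + 0.5 mM 3-AT (selection). The transformants were strain YBZ-1 with a LexA–MS2 coat fusion and a HIS3 reporter, carrying Pumilio-1 PUF domain libraries and matching RNA elements. The interaction score is the log change in variant frequency from input to selection, computed in log2 with a pseudocount of 1 for absent variants.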
# [2] = target: PUM1 PUF domain R4-ARC (Homo sapiens, UniProt Q14671 828-1176, N971A;H972R;Q975C)
# Chain of PUM1 PUF domain R4-ARC (Q14671 828-1176 N971A/H972R/Q975C): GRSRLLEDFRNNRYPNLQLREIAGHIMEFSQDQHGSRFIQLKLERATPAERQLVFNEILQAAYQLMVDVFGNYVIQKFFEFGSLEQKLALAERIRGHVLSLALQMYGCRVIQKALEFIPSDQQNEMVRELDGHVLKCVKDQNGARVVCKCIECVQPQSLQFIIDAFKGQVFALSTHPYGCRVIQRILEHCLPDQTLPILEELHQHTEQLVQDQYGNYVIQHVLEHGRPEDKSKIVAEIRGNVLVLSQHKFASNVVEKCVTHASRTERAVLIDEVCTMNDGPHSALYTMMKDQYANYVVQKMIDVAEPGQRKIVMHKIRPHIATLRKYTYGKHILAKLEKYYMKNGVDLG
# Method in brief: as §1
# [3] = target: PUM1 PUF domain R4-ANL (Homo sapiens, UniProt Q14671 828-1176, N971A;H972N;Q975L)
# Method in brief: as §1
# [4] = target: PUM1 PUF domain R4-SPR (Homo sapiens, UniProt Q14671 828-1176, N971S;H972P;Q975R)
# Method in brief: as §1
# [5] = target: PUM1 PUF domain R4-WGS (Homo sapiens, UniProt Q14671 828-1176, N971W;H972G;Q975S)
# Method in brief: as §1
# [6] = target: PUM1 PUF domain R5-FHS (Homo sapiens, UniProt Q14671 828-1176, C1007F;R1008H;Q1011S)
# Chain of PUM1 PUF domain R5-FHS (Q14671 828-1176 C1007F/R1008H/Q1011S): as the sequence (Q14671 828-1176 N971A/H972R/Q975C) above, with A144N, R145H, C148Q, C180F, R181H, Q184S counted along it
# Method in brief: as §1
# [7] = target: PUM1 PUF domain R5-KHS (Homo sapiens, UniProt Q14671 828-1176, C1007K;R1008H;Q1011S)
# Method in brief: as §1
# [8] = target: PUM1 PUF domain R3-LWR (Homo sapiens, UniProt Q14671 828-1176, C935L;R936W;Q939R)
# Chain of PUM1 PUF domain R3-LWR (Q14671 828-1176 C935L/R936W/Q939R): as the sequence (Q14671 828-1176 N971A/H972R/Q975C) above, with C108L, R109W, Q112R, A144N, R145H, C148Q counted along it
# Method in brief: as §1
# [9] = target: PUM1 PUF domain R3-LWA (Homo sapiens, UniProt Q14671 828-1176, C935L;R936W;Q939A)
# Chain of PUM1 PUF domain R3-LWA (Q14671 828-1176 C935L/R936W/Q939A): as the sequence (Q14671 828-1176 N971A/H972R/Q975C) above, with C108L, R109W, Q112A, A144N, R145H, C148Q counted along it
# Method in brief: as §1
# [10] = target: PUM1 PUF domain R3-GWA (Homo sapiens, UniProt Q14671 828-1176, C935G;R936W;Q939A)
# Chain of PUM1 PUF domain R3-GWA (Q14671 828-1176 C935G/R936W/Q939A): as the sequence (Q14671 828-1176 N971A/H972R/Q975C) above, with C108G, R109W, Q112A, A144N, R145H, C148Q counted along it
# Method in brief: as §1
# [11] = target: PUM1 PUF domain R3-RRT (Homo sapiens, UniProt Q14671 828-1176, C935R;Q939T)
# Chain of PUM1 PUF domain R3-RRT (Q14671 828-1176 C935R/Q939T): as the sequence (Q14671 828-1176 N971A/H972R/Q975C) above, with C108R, Q112T, A144N, R145H, C148Q counted along it
# Method in brief: as §1
# [12] = target: PUM1 PUF domain R7-RRW (Homo sapiens, UniProt Q14671 828-1176, S1079R;N1080R;E1083W)
# Chain of PUM1 PUF domain R7-RRW (Q14671 828-1176 S1079R/N1080R/E1083W): as the sequence (Q14671 828-1176 N971A/H972R/Q975C) above, with A144N, R145H, C148Q, S252R, N253R, E256W counted along it
# Method in brief: as §1
# [13] = target: PUM1 PUF domain R7-LST (Homo sapiens, UniProt Q14671 828-1176, S1079L;N1080S;E1083T)
# Chain of PUM1 PUF domain R7-LST (Q14671 828-1176 S1079L/N1080S/E1083T): as the sequence (Q14671 828-1176 N971A/H972R/Q975C) above, with A144N, R145H, C148Q, S252L, N253S, E256T counted along it
# Method in brief: as §1
# [14] = target: PUM1 PUF domain R4-AQY (Homo sapiens, UniProt Q14671 828-1176, N971A;H972Q;Q975Y)
# Method in brief: as §1
# [15] = target: PUM1 PUF domain R4-AYP (Homo sapiens, UniProt Q14671 828-1176, N971A;H972Y;Q975P)
# Method in brief: as §1
# [16] = target: PUM1 PUF domain R5-NPR (Homo sapiens, UniProt Q14671 828-1176, C1007N;R1008P;Q1011R)
# Method in brief: as §1
# [17] = target: PUM1 PUF domain R2-EWD (Homo sapiens, UniProt Q14671 828-1176, N899E;Y900W;Q903D)
# Chain of PUM1 PUF domain R2-EWD (Q14671 828-1176 N899E/Y900W/Q903D): as the sequence (Q14671 828-1176 N971A/H972R/Q975C) above, with N72E, Y73W, Q76D, A144N, R145H, C148Q counted along it
# Method in brief: as §1
# [18] = target: PUM1 PUF domain R8-FFK (Homo sapiens, UniProt Q14671 828-1176, N1122F;Y1123F;Q1126K)
# Chain of PUM1 PUF domain R8-FFK (Q14671 828-1176 N1122F/Y1123F/Q1126K): as the sequence (Q14671 828-1176 N971A/H972R/Q975C) above, with A144N, R145H, C148Q, N295F, Y296F, Q299K counted along it
# Method in brief: as §1
# [19] = target: PUM1 PUF domain R5-KER (Homo sapiens, UniProt Q14671 828-1176, C1007K;R1008E;Q1011R)
# Chain of PUM1 PUF domain R5-KER (Q14671 828-1176 C1007K/R1008E/Q1011R): as the sequence (Q14671 828-1176 N971A/H972R/Q975C) above, with A144N, R145H, C148Q, C180K, R181E, Q184R counted along it
# Method in brief: as §1
# [20] = target: PUM1 PUF domain R5-CGR (Homo sapiens, UniProt Q14671 828-1176, R1008G;Q1011R)
# Chain of PUM1 PUF domain R5-CGR (Q14671 828-1176 R1008G/Q1011R): as the sequence (Q14671 828-1176 N971A/H972R/Q975C) above, with A144N, R145H, C148Q, R181G, Q184R counted along it
# Method in brief: as §1
# Chain of PUM1 PUF domain R1-KCS (Q14671 828-1176 S863K/R864C/Q867S): as the sequence (Q14671 828-1176 N971A/H972R/Q975C) above, with S36K, R37C, Q40S, A144N, R145H, C148Q counted along it
sequence,measurement,setting,value
GGCUAGAACUAGUGGAUCCCCCGGCGCCCGGCGGCUCGAGCCCGGGUAAGUGUAAAUCGUCUGCAUGCCGCCGGGCGCCAUGCCUGCAGGUCGACUCUAGAAAACAUG,binding signal,[1],4.55 log2 enrichment (interaction score)
GGCUAGAACUAGUGGAUCCCCCGGCGCCCGGCGGCUCGAGCCCGGGUAAGUGUACAUAGUCUGCAUGCCGCCGGGCGCCAUGCCUGCAGGUCGACUCUAGAAAACAUG,binding signal,[2],0.97 log2 enrichment (interaction score)
same,binding signal,[3],1.38 log2 enrichment (interaction score)
same,binding signal,[4],2.73 log2 enrichment (interaction score)
same,binding signal,[5],2.86 log2 enrichment (interaction score)
GGCUAGAACUAGUGGAUCCCCCGGCGCCCGGCGGCUCGAGCCCGGGUAAGUGUAAAUUGUCUGCAUGCCGCCGGGCGCCAUGCCUGCAGGUCGACUCUAGAAAACAUG,binding signal,[1],4.89 log2 enrichment (interaction score)
GGCUAGAACUAGUGGAUCCCCCGGCGCCCGGCGGCUCGAGCCCGGGUAAGUGUGAAUAGUCUGCAUGCCGCCGGGCGCCAUGCCUGCAGGUCGACUCUAGAAAACAUG,binding signal,[6],2.39 log2 enrichment (interaction score)
same,binding signal,[7],2.1 log2 enrichment (interaction score)
GGCUAGAACUAGUGGAUCCCCCGGCGCCCGGCGGCUCGAGCCCGGGUAAGUGUAAUUAGUCUGCAUGCCGCCGGGCGCCAUGCCUGCAGGUCGACUCUAGAAAACAUG,binding signal,[8],4.17 log2 enrichment (interaction score)
same,binding signal,[9],4.71 log2 enrichment (interaction score)
same,binding signal,[10],1.14 log2 enrichment (interaction score)
same,binding signal,[11],3.01 log2 enrichment (interaction score)
GGCUAGAACUAGUGGAUCCCCCGGCGCCCGGCGGCUCGAGCCCGGGUAAGUGUAAGUAGUCUGCAUGCCGCCGGGCGCCAUGCCUGCAGGUCGACUCUAGAAAACAUG,binding signal,[8],5.5 log2 enrichment (interaction score)
same,binding signal,[9],5.58 log2 enrichment (interaction score)
same,binding signal,[10],2.87 log2 enrichment (interaction score)
GGCUAGAACUAGUGGAUCCCCCGGCGCCCGGCGGCUCGAGCCCGGGUAAGUUUAAAUAGUCUGCAUGCCGCCGGGCGCCAUGCCUGCAGGUCGACUCUAGAAAACAUG,binding signal,[12],4.75 log2 enrichment (interaction score)
same,binding signal,[13],3.64 log2 enrichment (interaction score)
GGCUAGAACUAGUGGAUCCCCCGGCGCCCGGCGGCUCGAGCCCGGGUAAGUGUAUAUAGUCUGCAUGCCGCCGGGCGCCAUGCCUGCAGGUCGACUCUAGAAAACAUG,binding signal,[2],1.56 log2 enrichment (interaction score)
same,binding signal,[3],2.71 log2 enrichment (interaction score)
same,binding signal,[4],3.12 log2 enrichment (interaction score)
same,binding signal,[5],5.21 log2 enrichment (interaction score)
GGCUAGAACUAGUGGAUCCCCCGGCGCCCGGCGGCUCGAGCCCGGGUAAGUGUAAAUAGUCUGCAUGCCGCCGGGCGCCAUGCCUGCAGGUCGACUCUAGAAAACAUG,binding signal,[6],2.12 log2 enrichment (interaction score)
same,binding signal,[8],2.03 log2 enrichment (interaction score)
same,binding signal,[9],2.61 log2 enrichment (interaction score)
same,binding signal,[2],5.53 log2 enrichment (interaction score)
same,binding signal,[10],3.32 log2 enrichment (interaction score)
same,binding signal,[7],2.33 log2 enrichment (interaction score)
same,binding signal,[14],3.35 log2 enrichment (interaction score)
same,binding signal,[15],7.85 log2 enrichment (interaction score)
same,binding signal,[5],3.11 log2 enrichment (interaction score)
GGCUAGAACUAGUGGAUCCCCCGGCGCCCGGCGGCUCGAGCCCGGGUAAGUGUUAAUAGUCUGCAUGCCGCCGGGCGCCAUGCCUGCAGGUCGACUCUAGAAAACAUG,binding signal,[6],0.94 log2 enrichment (interaction score)
same,binding signal,[7],6.04 log2 enrichment (interaction score)
same,binding signal,[16],4.1 log2 enrichment (interaction score)
GGCUAGAACUAGUGGAUCCCCCGGCGCCCGGCGGCUCGAGCCCGGGUAAGUGUAAAGAGUCUGCAUGCCGCCGGGCGCCAUGCCUGCAGGUCGACUCUAGAAAACAUG,binding signal,[17],9.68 log2 enrichment (interaction score)
GGCUAGAACUAGUGGAUCCCCCGGCGCCCGGCGGCUCGAGCCCGGGUAAGCGUAAAUAGUCUGCAUGCCGCCGGGCGCCAUGCCUGCAGGUCGACUCUAGAAAACAUG,binding signal,[18],3.27 log2 enrichment (interaction score)
GGCUAGAACUAGUGGAUCCCCCGGCGCCCGGCGGCUCGAGCCCGGGUAAGUCUAAAUAGUCUGCAUGCCGCCGGGCGCCAUGCCUGCAGGUCGACUCUAGAAAACAUG,binding signal,[12],4.3 log2 enrichment (interaction score)
GGCUAGAACUAGUGGAUCCCCCGGCGCCCGGCGGCUCGAGCCCGGGUAAGUGUCAAUAGUCUGCAUGCCGCCGGGCGCCAUGCCUGCAGGUCGACUCUAGAAAACAUG,binding signal,[6],1.75 log2 enrichment (interaction score)
same,binding signal,[19],2.91 log2 enrichment (interaction score)
same,binding signal,[7],4.98 log2 enrichment (interaction score)
same,binding signal,[20],4.13 log2 enrichment (interaction score)
same,binding signal,[16],4.07 log2 enrichment (interaction score)
